Rows were chosen to be rich in hits. Some 7.5% of all compounds tested hit in one or more screens of this group.
SMN2 splice enh = enhancers of SMN2 splice variant expression; HEK293 SMN2-luciferase splicing reporter, luminescence, 30-36 h; Potency, µM (top dose mostly 46.1 µM), for the others: top-dose activity change, positive = activation, usual class: activators; 210,000 tested, 2.8% active; AID 1458; further: % of control where 0% means no effect; nearly all actives have a fitted effect of over 55% in size
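HEK293 cells carry an SMN2 minigene-luciferase reporter in which exon 7 inclusion puts luciferase in frame. Cells were seeded at 2000 cells/well, attached for 10-12 hours, then exposed to compounds for 30-36 hours at 37C before ONE-Glo luminescence.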
NPC1 promoter act = activators of NPC1 promoter; 320,000 tested, 2.4% active; Huh7 NPC1 promoter luciferase reporter, 24 h; Potency, µM (doses to about 9.22 µM), inactives show at the highest dose activation, actives largely listed as activators; AID 485313; further: % of control where 0% means no effect; nearly all actives have a fitted effect of over 60% in size
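Stably transfected Huh7 (NPC1 promoter→luciferase), 1500 cells/well in Opti-MEM + 10% FBS, 2 h settle, then compound 24 h at 37 °C. Luminescence after 10 min with Amplite reagent.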
FLuc modulator = firefly luciferase modulation, counter-screen for miR-21 project | 360,000 tested, 6.9% active | AID 588342 | Potency, µM (titrated, usually from 57.5 µM), for the others: at the highest dose activity change, negative = inhibition, usual class: inhibitors | purified FLuc, Km substrates, luminescence inhibition;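 further: plate controls were vehicle for no effect and reference inhibitor for full effect; nearly all actives have a fitted effect of over 55% in size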
Target sequence (P08659 whole entry, looked up): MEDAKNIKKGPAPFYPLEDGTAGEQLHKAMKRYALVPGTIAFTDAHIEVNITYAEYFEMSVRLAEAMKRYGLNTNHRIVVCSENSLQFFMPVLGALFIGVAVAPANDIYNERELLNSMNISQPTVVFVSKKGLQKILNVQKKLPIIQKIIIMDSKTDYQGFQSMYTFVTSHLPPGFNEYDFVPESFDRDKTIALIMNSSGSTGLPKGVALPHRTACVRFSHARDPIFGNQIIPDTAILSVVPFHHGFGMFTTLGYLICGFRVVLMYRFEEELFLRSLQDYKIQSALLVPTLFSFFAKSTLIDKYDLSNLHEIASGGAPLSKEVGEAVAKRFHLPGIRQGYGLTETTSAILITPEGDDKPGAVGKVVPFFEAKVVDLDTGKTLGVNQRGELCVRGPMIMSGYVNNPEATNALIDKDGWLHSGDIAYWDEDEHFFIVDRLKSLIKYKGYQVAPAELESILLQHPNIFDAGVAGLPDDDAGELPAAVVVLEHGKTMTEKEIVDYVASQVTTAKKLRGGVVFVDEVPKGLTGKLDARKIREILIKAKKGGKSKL
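Purified P. pyralis luciferase (10nM final) with 10uM D-luciferin and 10uM ATP (Km levels) in 50mM Tris acetate pH 7.5, 10mM Mg acetate, 0.01% Tween-20, 0.05% BSA; qHTS 6-point titration, ~60 µM downward; luminescence read.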
KinaseGlo FLuc = counter-screen: inhibitors of Kinase-Glo firefly luciferase | Q27757 | Kinase-Glo luciferase, ATP luminescence, 8 min | Potency, µM (highest dose often 38.3 µM), inactives show at the highest dose activity change, negative = inhibition, actives largely listed as inhibitors | 200,000 tested, 0.28% active; further: on the % scale 0 is the no-effect control and ±100 the full control effect; nearly all actives have a fitted effect of over 60% in size
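Light output from Kinase-Glo luciferase with luciferin and 10 uM ATP in 50 mM imidazole pH 7.2, KCl, MgCl2, Tween 20, BSA; compound pin-delivered, 8-min ambient incubation, then luminescence read.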
ELG1 genotox = inducers of genotoxicity in HEK293T ELG1-luciferase cells; HEK293T ELG1-luciferase reporter, luminescence, 16 h; Potency, µM (top dose mostly 46 µM), inactives show at the highest dose activity change, positive = activation, usual class: activators; 330,000 tested, 1.3% active; AID 504466; further: % of control where 0% means no effect; nearly all actives have a fitted effect of over 60% in size
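16 hr compound incubation (37 °C, 5% CO2) of HEK293T cells carrying luciferase-tagged ELG1; luciferase then measured by ONE-Glo luminescence after 30 min at RT.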
Rab9 prom act = Rab9 promoter activation. 320,000 tested, 2.8% active. Potency, µM (series often up to 9.22 µM), for the others: at the highest dose activation, negative = inhibition, actives largely listed as activators. AID 485297. Huh7 Rab9 promoter-luciferase reporter, luminescence, 24 h; further: % of control where 0% means no effect; nearly all actives have a fitted effect of over 60% in size
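Luminescence read-out: Huh7 cells stably expressing Rab9-luciferase, treated 24 h with compound at 37 °C, then lysed with luciferase reagent for 10 min at ambient before reading.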
Numbers without * were called inactive; ? = inconclusive; . = not tested or not shown; ! = not active in a repeat; [ ] = remark or other dose. The call rests on the fitted dose curve; in most records, active means well fitted curve in the direction sought with a large enough effect; inconclusive means small, poorly fitted or top-dose-only effect, or another doubt; inactive means no such curve, though single readings can be large; an effect the other way counts as inactive or inconclusive. Potency means the concentration at half of the fitted maximal effect.

SMILES | SMN2 splice enh | NPC1 promoter act | FLuc modulator | KinaseGlo FLuc | ELG1 genotox | Rab9 prom act
COc1ccc(-c2nc(S(=O)(=O)c3ccccc3)c(NCCCN3CCOCC3)o2)cc1 | . | . | . | . | 0.4% | .
CCCCN1C(=O)C(=O)N(CC(=O)N2CCN(c3ccccc3)CC2)C1=O | . | -0.3% | 3.3% | . | -2.9% | 1.3%
C/C(=N\NC(=O)c1cc2c(s1)CCC(C)C2)c1ccc[nH]1 (configuration not stated) | . | 1.78µM* | 0.757µM* | . | ? | 1.58µM*
CCCc1ccc(-c2cc(C(=O)NCCc3ccc(S(N)(=O)=O)cc3)c3ccccc3n2)cc1 | ? | ? | 0.675µM* | -11.6% | 0.6% | 2.82µM*
COc1ccc(C)cc1NC(=O)c1cc(S(=O)(=O)N2CCC(C)CC2)ccc1F | . | . | 4.3% | . | . | .
Cc1cc(C)c(C)c(OCCN2CCOCC2)c1 | . | -1.3% | 0.5% | . | 5.5% | -0.5%
COc1ccc(NC(=S)N2CCCC(c3nc4ccc(C)cc4[nH]3)C2)c(OC)c1 (configuration not stated) | . | -7.8% | 13.5µM* | 0.7% | -1.7% | -7.7%
CCc1cccc(NC(=O)CSc2nnc(Cc3ccc(OC)cc3)c(=O)[nH]2)c1 | . | -2.5% | ? | . | -6.6% | 1.4%
COc1cc(-c2ccno2)ccc1S(=O)(=O)N1CCN(c2ccc(F)cc2)CC1 | . | . | -0.3% | . | . | .
COc1cccc2[nH]c3c(N4CCCC(C)C4)ncnc3c12 (configuration not stated) | 3.9% | 15.2% | 5.36µM* | 1.6% | -1.8% | 28.5%
Nc1nnc(SCc2ccc(F)cc2Cl)s1 | 28.7% | 10.4% | -25.5% | 0.1% | 2.8% | 16.6%
O=[N+]([O-])c1cccc(N/N=C/c2cc([N+](=O)[O-])ccc2O)c1 | 20.4% | ? | ? | 6.0% | ? | 29.7%
CCn1c(C)cc(/C=C2/SC(=S)NC2=O)c1C | ? | ? | 4.78µM* | 2.7% | ? | ?
CCOC(=O)N1CCN(C(=O)CSCc2ccccc2Cl)CC1 | 26.6% | 12.1% | -17.2% | -4.7% | 9.2% | 3.6%
C=C(CCC12O[C@H](C(=O)O)[C@@](O)(C(=O)O)[C@](C(=O)O)(O1)[C@H](OC(=O)/C=C/[C@@H](C)C[C@@H](C)CC)[C@H]2O)[C@@H](OC(C)=O)[C@H](C)Cc1ccccc1 | . | . | . | 2.3%[39.9 µM] | . | .
Cn1cccc1/C=N/N1CCN(c2ccccc2)CC1 | 19.9% | -0.3% | -3.0% | 0.7% | 3.1% | 14.3%
COc1cc(/C=N\NC(C)=O)ccc1OC/C=C/c1ccccc1 | . | 1.6% | -6.9% | . | -8.9% | 2.6%
COc1ccc(NC(=O)CSc2ccccn2)cc1 | ? | 21.0% | ? | -3.9% | 16.4% | ?
CCOC(=O)Cc1csc(NC(=O)c2ccc(Br)cc2)n1 | . | 1.0% | 21.3µM* | . | -2.9% | -0.3%
O=C(Nc1cccc(S(=O)(=O)N2CCCCC2)c1)c1ccco1 | . | -2.3% | -4.2% | . | -2.8% | 4.1%
COc1ccc(NC(=O)CN(C)C(=O)CNC(=O)c2sc3ccccc3c2Cl)cc1 | . | ? | 3.01µM* | . | ? | ?
O=C1N(c2ccccc2)C[C@@H]2C[C@@H](c3cccs3)N3CCC[C@@]123 | 22.4µM* | -22.8% | -4.6% | 0.5% | -6.8% | -31.9%
COc1ccc(Nc2cc(Nc3ccc(OC)cc3)ncn2)cc1 | . | -1.6% | 1.6% | . | 0.1% | 1.9%
Cc1cc(S(=O)(=O)Nc2cccc(-c3ccc(N4CCOCC4)nn3)c2)c(C)cc1Cl | . | . | 12µM* | . | . | .
Cc1cc(C(=O)O/N=C(\N)c2ccncc2)ccc1[N+](=O)[O-] | . | ? | 16.9µM* | . | ? | 3.16µM*
SMILES | SMN2 splice enh | NPC1 promoter act | FLuc modulator | KinaseGlo FLuc | ELG1 genotox | Rab9 prom act
CCCC(=O)Nc1cc(C(=O)O)ccc1S(=O)(=O)c1ccc(Cl)cc1 | 1.0% | -1.2% | -0.4% | -3.2% | 2.0% | -6.8%
Cc1ccc(N=Nc2c(N)[nH]n3c(=O)cc(-c4ccccc4)nc23)cc1 | -74.1% | 0.9% | 9.53µM* | -2.1% | 1.5% | -3.1%
Cc1ccc(NS(=O)(=O)c2ccc(C)c(C(=O)NCC(c3ccccc3)N(C)C)c2)cc1 (configuration not stated) | . | 0.6% | 3.8% | . | -2.8% | 0.5%
COc1ccc(NC(=O)CN2CCC(C)CC2)c([N+](=O)[O-])c1 | -1.0% | 13.0% | ? | -1.6% | 16.4µM* | 5.1%
CC(=O)Nc1ccc2nc(NC(=O)C(Cl)(Cl)Cl)sc2c1 | . | 25.3% | 15.1µM* | . | 10.7% | 25.9%
CC(=O)Nc1cccc(C(=O)/C=C/c2ccc(N(C)C)cc2)c1 | 5.3% | 2.2% | 2.69µM* | 1.8% | ? | 24.8%
CC(=O)c1ccc(NC(=O)Cc2cccs2)cc1 | . | 2.82µM* | ? | . | ? | 2.51µM*
CC(NC(=O)c1noc2c1CCCC2)c1ccccc1 (configuration not stated) | -16.9% | -1.1% | -2.6% | -5.1% | -1.3% | -3.8%
CC1=NN(C(N)=S)C(=O)C1N=Nc1ccc(O)cc1 (configuration not stated) | . | -10.7% | 26.9µM* | -2.0% | 9.0% | 1.6%
Cc1cccnc1NC(=O)Nc1ccc(Cl)cc1 | . | -8.3% | 4.26µM* | . | ? | 3.98µM*
O=C(CSc1ncnc2sc3c(c12)CCCC3)c1ccco1 | 13.2% | 15.3% | 12µM* | -6.9% | -0.2% | ?
C(=C\c1ccccc1)/C=N/Nc1nc2ccccc2[nH]1 | . | 3.16µM* | 3.79µM* | . | 18.4µM* | 4.47µM*
Cc1cccc(C(=O)NCCCNC(=O)c2cccnc2)c1 | . | -1.1% | -0.8% | . | 4.7% | 0.7%
Cc1cc2nc(-c3ccc(SCC(=O)N4CCN(C(=O)c5ccco5)CC4)nc3)[nH]c2cc1C | 7.94µM* | 3.55µM* | 0.477µM* | ? | -5.3% | 3.55µM*
COc1ccc(-c2noc(Cc3cccs3)n2)cc1 | 17.2% | ? | 5.36µM* | -4.9% | ? | 2.82µM*
NC(=O)CSc1nc(-c2ccccc2Cl)ns1 | ? | ? | ? | -6.8% | 12.9% | 3.16µM*
C=CCn1c(SCC(=O)c2cc(C)n(Cc3cccs3)c2C)nnc1-c1ccncc1 | -14.2% | 1.5% | 19µM* | -0.1% | -5.8% | -0.6%
O=c1c2ccccc2sn1-c1cc(S(=O)(=O)N2CCOCC2)ccc1N1CCCC1 | 13.9% | 11.7% | 5.36µM* | -3.4% | -1.3% | -1.9%

Screening data (PubChem BioAssay)
